Screens deposited in PubChem BioAssay by National Center for Advancing Translational Sciences (NCATS).
Shiga toxin inh = Shiga toxin inhibition | inhibition, % at 38.7 µM | Vero cells, Shiga toxin protein synthesis inhibition reporter | 9.2% of 290,000 active | AID 2315; in the data active = inhibition mostly above about 28%, no sharp cut-off; inactive = mostly below about 43%; note: 0% is about no effect
Pf growth 96h = inhibits malaria parasite growth, 96 h. Potency, µM (series often up to 28.7 µM), without a hit: top-dose activity change, negative = inhibition, actives largely listed as inhibitors. P. falciparum luciferase reporter growth, 96 h. 6.9% of 320,000 active; note: potency is the fitted concentration of half-maximal effect; % is set by controls: 0 for no effect and ±100 for the full control effect
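Cell-based qHTS: luciferase-tagged P. falciparum in erythrocytes (2% hematocrit, 0.05% parasitemia final) incubated with compounds for 96 hours, 37 C, 5% CO2; luciferase detection reagent then added and luminescence measured.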
Pf growth 48h = P. falciparum growth inhibition at 48 hours (one generation) | P. falciparum luciferase growth in erythrocytes, 48 h | Potency, µM (titrated, usually from 28.7 µM), for the others: at the top dose activity change, negative = inhibition, usual class: inhibitors | 5.9% of 310,000 active; note: potency is the fitted concentration of half-maximal effect; % is set by controls: 0 for no effect and ±100 for the full control effect
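Cell-based growth assay: transgenic P. falciparum expressing firefly luciferase, cultured in red cells within RPMI 1640 containing 0.5% w/v Albumax, 24 mM bicarbonate and gentamycin. A drop in luciferase activity indicates inhibition.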
HCMV inh = human cytomegalovirus inhibition; activity change, negative = inhibition, % at 57.5 µM; HFF cells, HCMV-luciferase reporter, 72 h; active compounds read low; 4.5% of 410,000 active; in the data active = activity change below about -60%; inconclusive = no clear call, values can overlap the other calls; inactive = above about -39%; note: % is set by controls: 0 for no effect and ±100 for the full control effect
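HFF cells seeded 16 h at 37C, treated with compounds, infected with luciferase-reporter HCMV at MOI 1 PFU/cell; luciferase read at 72 h post infection, normalized to buffer-only and Salinomycin controls.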
HCV inh = inhibitors of hepatitis C virus infection; Huh7.5.1 HCVcc-Cre infection, luciferase reporter, 44 h; Potency, µM (top dose mostly 41.8 µM), for the others: at the top dose activity change, negative = inhibition, actives largely listed as inhibitors; 3.4% of 340,000 active; AID 651820; note: potency is the fitted concentration of half-maximal effect; % is set by controls: 0 for no effect and ±100 for the full control effect
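Antiviral activity was scored by luciferase reporter output from cells infected with HCVcc-Cre (~0.5 moi) in presence of compound, 44 h infection period, cells seeded 1,000/well 4 h prior.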
CHX counter = affects cycloheximide protein synthesis inhibition readout, counter-screen; cell reporter, cycloheximide protein synthesis inhibition counterscreen; max response, %; 12% of 300,000 active; AID 2314; in the data active = max response mostly above about 13%, no sharp cut-off; inactive = mostly below about 14%; note: read at 38.3 µM for the half of the compounds with a filed dose; 0% is about no effect
Starred values were filed as active, the others as inactive; ? = inconclusive; nt = not tested or not shown. Compounds with a hit are over-represented: about 21% of the library has one in this group of screens. Unless noted, calls come from the whole dose curve; as a rule, active = well fitted inhibition curve with a large enough effect; inconclusive = small, poorly fitted or top-dose-only effect, or another doubt; inactive = no such curve, though single readings can be large or run the other way.

SMILES	Shiga toxin inh	Pf growth 96h	Pf growth 48h	HCMV inh	HCV inh	CHX counter
COc1ccc(NC(=O)C2c3ccccc3OCC(=O)N2Cc2ccc3c(c2)OCO3)cc1 (stereo not given)	nt	nt	nt	12	nt	nt
COCCNC(=O)c1ccc2ccccc2n1	33	16%	15%	47	7%	27*
CCN(CC1COc2ccccc2O1)C(=O)c1ccc(Cl)c(S(=O)(=O)N2CC(C)OC(C)C2)c1 (stereo not given)	nt	-25%	?	?	?	nt
O=c1[nH]c2cccc(Cl)c2c2ccccc12	nt	nt	nt	-14	nt	nt
CC1CC(C)(C)NC(=S)N1CCCC(=O)Nc1ccc2c(c1)OCCO2 (stereo not given)	116*	?	111%	-32	15%	42*
COC(=O)[C@]12CCCCC=C1N(Cc1ccccc1)C(=O)[C@H](CC(=O)NCCC(C)C)C2	nt	nt	nt	-14	nt	nt
CCOC(=O)N1CCN(S(=O)(=O)c2ccc(C(=O)Nc3nc4ccc(F)cc4s3)cc2)CC1	-9	?	-7%	20	-11%	1
O=C(Nc1ccc2ccccc2n1)c1ccc(Cl)cc1	67*	241%	-12%	50	?	50*
COc1ccc(CC(=O)N(CCC2=CCCCC2)c2c(N)n(Cc3ccccc3)c(=O)[nH]c2=O)cc1OC	nt	?	?	-29	?	nt
CCCC(NC(=O)CCl)c1ccccc1 (stereo not given)	-4	?	9.3µM*	-72*	?	6
Cc1cc(C)n2c(Nc3ccc(C(C)C)cc3)c(-c3ccsc3)nc2n1	nt	nt	nt	18	nt	nt
COc1ccc(CC(NC(C)=O)C(=O)NC2CCN(c3c(Cc4ccccc4)c(C)nc4ncnn34)CC2)c(OC)c1 (stereo not given)	-3	55%	18%	30	-17%	-4
COc1ccc(C(=O)N2CCN(c3nc4c(C)c(Cl)ccc4s3)CC2)c(OC)c1	nt	nt	nt	-39	nt	nt
COC(=O)[C@H]1[C@@H](C)N(Cc2ccccc2)C(=O)N[C@H]1c1ccccc1	nt	nt	nt	6	17%	nt
CC(/C=C/C(=O)NO)=C\[C@@H](C)C(=O)c1ccc(N(C)C)cc1	28	nt	nt	nt	nt	-4
O=C(NNC(=S)Nc1ccc(Br)cc1)c1ccccc1Br	72	9.3µM*	46%	17	-10%	11
COc1ccccc1N1CCN(S(=O)(=O)c2c(C)sc3ncn(CC(=O)Nc4ccc(C(C)C)cc4)c(=O)c23)CC1	nt	nt	nt	19	nt	nt
CCN(CC)c1ccc(/C=N/NC(=O)c2ccco2)cc1	53*	?	11%	26	?	49*
COc1ccc(NC(=O)COc2cc(C)cc(C)c2)cc1S(=O)(=O)N1CCCCC1	nt	?	?	-34	4µM*	nt
CC1CCN(C(=O)COC(=O)c2ccc3c(c2)OCO3)CC1	82*	246%	149%	-1	4%	34*
COc1ccc(C(=O)OCC(=O)Nc2ccc(Cl)c(C(F)(F)F)c2)c(OC)c1OC	-11	-20%	-4%	-62*	?	-8
O=C(CSc1ccc(-c2ccco2)nn1)Nc1ccccc1F	0	-29%	6%	-21	-20%	21
Cc1csc(NC(=O)CSc2nnc(-c3ccoc3C)o2)n1	70*	134%	-9%	50	?	41*
COc1cc2cc(CN(CCO)S(=O)(=O)c3ccccc3Cl)c(=O)[nH]c2cc1OC	-21	-4%	?	18	-14%	-10
CC(=O)c1cccc(Nc2ccc3cc(S(=O)(=O)N4CCCC4)ccc3n2)c1	nt	nt	nt	-20	nt	nt
SMILES	Shiga toxin inh	Pf growth 96h	Pf growth 48h	HCMV inh	HCV inh	CHX counter
COc1ccc(C)cc1NC(=O)c1cc(S(=O)(=O)NC2CCCCCC2)ccc1F	nt	nt	nt	-34	nt	nt
COc1ccc(C2C(C(=O)OC3CCCCC3)=C(C)Nc3nnnn32)c(OC)c1OC (stereo not given)	1	5%	9.3µM*	23	18%	-2
CCOc1cc(OCC)cc(C(=O)Nc2cccnc2)c1	18	6%	?	-17	?	-5
Cc1cccc2c1OCC/C2=N\NC(=O)COc1ccccc1	133*	69%	82%	89	-4%	60*
CCOC(=O)C1CCN(C(=O)c2cc3ccc(OC)cc3[nH]2)CC1	48	285%	140%	-19	8%	27*
COc1ccc(CNC(=O)CCCn2c(=O)c3cccn3c3ccc(F)cc32)cc1OC	nt	nt	nt	-19	nt	nt
CCn1c(Cc2ccccc2)nnc1SCC(=O)Nc1cc(C)on1	-10	8.3µM*	-14%	-27	-5%	-3
CCc1nnc(NC(=O)CCC(=O)NC2CC2)s1	8	-4%	0%	11	12%	9
CCC(=O)NC(c1cc(Cl)c2cccnc2c1O)C(C)C (stereo not given)	nt	13µM*	2.9µM*	-96*	nt	nt
O=C(NCCCN1CCC(Cc2ccccc2)CC1)C1CCN(S(=O)(=O)N2CCOCC2)CC1	-1	nt	-1%	-18	?	-2
CCOC(=O)C(CC)N1CCN(Cc2ccc(F)cc2)C(=O)C1=O (stereo not given)	nt	nt	nt	5	nt	nt
COc1ccc(C(=O)COC(=O)Cc2n[nH]c(=O)c3ccccc23)c(OC)c1	nt	20%	9%	15	-16%	nt
O=c1/c(=C/c2ccccn2)sc2nc3ccccc3n12	126*	153%	176%	69	0%	36*
CCn1nc(C(=O)Nc2nc(-c3ccccn3)cs2)c2ccccc2c1=O	nt	2.6µM*	2.3µM*	-10	?	nt
CCCCOc1[nH]c2nc(-c3ccco3)n(Cc3ccco3)c(=N)c2c1C#N	6	13%	5.9µM*	-19	?	16*
COc1ccc(-c2noc(-c3ccccc3C(=O)NCC3CCCO3)n2)cc1 (stereo not given)	11	3%	8%	21	-19%	19*
S=C(NCc1ccccc1)N1CCN(C2CCCCC2)CC1	1	-4%	103%	0	-11%	-2
O=C(Nc1ccc(Oc2ccccc2)cc1)c1csc(COCCO)n1	nt	nt	nt	-81*	nt	nt
CCOC(=O)C1=C(C)NC(=S)N(C(C)=O)C1c1ccc(OC)c(OC)c1 (stereo not given)	6	-9%	-4%	?	10%	-1
Cc1cc(C)c2nc(SCC(=O)Nc3ccc(S(=O)(=O)N4CCCC4)cc3)c(C)cc2c1	10	nt	9.3µM*	22	?	0
O=C1c2ccccc2C(=O)C1(CO)c1ccccc1	106*	-11%	160%	0	-7%	34*
CC(=O)c1ccc(S(=O)(=O)N(C)CCCC(=O)N2CCN(c3ncccn3)CC2)cc1	nt	12µM*	?	0	-1%	nt
COC(=O)c1ccc(CO/N=C/c2ccc(OC)cc2)o1	58*	95%	146%	14	12%	53*
O=C(Nc1ccccc1N1CCOCC1)c1cc(-c2ccncc2)nc2ccccc12	29	8.3µM*	?	-21	?	1
